Data published in PubChem BioAssay (Tox21).
Records with an inconclusive call do not appear. The source made the active and inactive calls. Unless noted, the call rests on the fitted dose curve; in most records, active means well fitted curve in the direction sought with a large enough effect in the repeat runs; inconclusive means weak or mixed curves; inactive means no such curve, though single readings can be large; an effect the other way counts as inactive or inconclusive.

What was measured:
[1] = qHTS assay to identify small molecule antagonists of the estrogen receptor alpha (ER-alpha) signaling pathway using the BG1 cell line in the presence of 0.1 nM 17-beta-estradiol - cell viability counter screen (AID 1259241); further: nearly all actives have a fitted effect of over 40% in size
Procedure, shortened: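 Cells were plated and left 24 hr, compounds in DMSO were pinned in, 17beta-estradiol was added to 0.1 nM final, and after 22 hr CellTiter-Fluor reagent was added for 30 min before fluorescence was read.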

[2] = qHTS assay to identify small molecule antagonists of the androgen receptor (AR) signaling pathway using the MDA cell line in the presence of 0.5 nM R1881 - cell viability counter screen (AID 1259242); further: nearly all actives have a fitted effect of over 45% in size
Procedure, shortened: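 MDA-kb2 cells (human breast carcinoma, stably carrying MMTV-luciferase reporter) were exposed to compounds with 0.5 nM R1881 (final) for 16 hr at 37C, 0% CO2; viability then read as live-cell protease fluorescence (CellTiter-Fluor, 30 min) in the same wells.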

[3] = qHTS assay to identify small molecule HDAC inhibitors (AID 1259364); further: nearly all actives have a fitted effect of over 45% in size; further: potency means the concentration at half of the fitted maximal effect; on activity change, negative = inhibition: top concentration of the series differs between compounds
Procedure, shortened: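 Wild-type HCT-116 cells were plated overnight, exposed to compounds for 2 h at 37 °C, then given HDAC-Glo class I/II luminogenic reagent for 30 min at room temperature before luminescence was read.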

[4] = qHTS assay to identify small molecule HDAC inhibitors - cell viability counter screen (AID 1259365); further: series mostly up to about 92 µM; nearly all actives have a fitted effect of over 50% in size
Procedure, shortened: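 Counter screen in wild-type HCT-116 cells: compounds dissolved in DMSO are pin-transferred onto overnight-plated cells and left 2hr at 37C. ATP-based CellTiter-Glo luminescence then measures viable cells.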

[5] = qHTS assay to identify small molecule agonists of the sonic hedgehog signaling (Shh) pathway - cell viability counter screen (AID 1259366); further: nearly all actives have a fitted effect of over 50% in size
Procedure, shortened: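 Cells are plated at 2,000 per well and left 4hr at 37C, 5% CO2 before compound addition. After 23hr of treatment, CellTiter-Fluor reagent is added for 1hr at 37C and fluorescence is measured.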

[6] = qHTS assay to identify small molecule antagonists of the sonic hedgehog signaling (Shh) pathway - cell viability counter screen (AID 1259367); further: nearly all actives have a fitted effect of over 55% in size
Procedure, shortened: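 Using CellTiter-Fluor, viability of Gli1-Luc reporter 3T3 cells is read by fluorescence in the wells used for the Shh luciferase assay. Treatment lasts 23 hr with conditioned medium, then reagent 1 hr at 37C.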

[7] = molecular target: Estrogen receptor (Homo sapiens) (UniProt P03372); experiment: qHTS assay to identify small molecule antagonists of the estrogen receptor alpha (ER-alpha) signaling pathway using the BG1 cell line in the presence of 0.1 nM 17-beta-estradiol (AID 1259244); further: nearly all actives have a fitted effect of over 50% in size
Procedure, shortened: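 VM7Luc4E2 cells (endogenous full-length ER-alpha, stable 4xERE-luciferase) were grown 5 days in phenol red-free medium with charcoal-stripped FBS, then exposed 22 h at 37C to compounds plus 0.1 nM (final) 17beta-estradiol; ONE-Glo luminescence read-out.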

[8] = molecular target: Androgen receptor (Homo sapiens) (UniProt P10275); experiment: qHTS assay to identify small molecule antagonists of the androgen receptor (AR) signaling pathway using the MDA cell line in the presence of 0.5 nM R1881 (AID 1259243); further: nearly all actives have a fitted effect of over 50% in size
Procedure, shortened: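 MDA-kb2 human breast carcinoma cells carrying an MMTV-luciferase reporter (AR- and GR-responsive) were plated, rested 5 hr at 37C, dosed with compounds, then stimulated with 0.5 nM R1881 (final) for 16 hr; luminescence was read after ONE-Glo.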

[9] = qHTS assay to identify small molecule phospholipidosis (PLD) inducers (AID 1259344; active means well fitted curve in the direction sought with a large enough effect; an effect the other way counts as inactive or inconclusive)
Procedure, shortened: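 Fluorescent phospholipid staining (LipidTOX Red) measured by automated microscopy in fixed HepG2 cells after 24 h treatment; nuclei counterstained with Hoechst 33342; amiodarone as reference inducer.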
On the % scale 0 is the no-effect control and ±100 the full control effect.

Sequence of Estrogen receptor (Homo sapiens) (P03372 whole entry, looked up): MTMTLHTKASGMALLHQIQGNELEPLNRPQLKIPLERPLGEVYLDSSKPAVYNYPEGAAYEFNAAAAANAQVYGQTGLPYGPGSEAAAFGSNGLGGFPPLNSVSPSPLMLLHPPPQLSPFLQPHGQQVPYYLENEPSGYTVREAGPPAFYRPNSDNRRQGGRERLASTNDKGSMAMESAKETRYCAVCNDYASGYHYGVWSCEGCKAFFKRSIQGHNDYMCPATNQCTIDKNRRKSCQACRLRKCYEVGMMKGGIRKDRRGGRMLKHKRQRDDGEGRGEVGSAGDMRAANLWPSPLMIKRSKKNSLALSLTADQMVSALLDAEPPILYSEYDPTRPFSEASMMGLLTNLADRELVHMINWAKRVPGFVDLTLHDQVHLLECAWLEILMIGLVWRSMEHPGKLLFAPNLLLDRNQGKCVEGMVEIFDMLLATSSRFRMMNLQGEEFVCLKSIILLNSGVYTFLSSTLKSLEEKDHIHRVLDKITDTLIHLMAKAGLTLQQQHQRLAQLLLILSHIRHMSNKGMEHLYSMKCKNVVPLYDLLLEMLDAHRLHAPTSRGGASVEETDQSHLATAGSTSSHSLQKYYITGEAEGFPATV
Sequence of Androgen receptor (Homo sapiens) (P10275 whole entry, looked up): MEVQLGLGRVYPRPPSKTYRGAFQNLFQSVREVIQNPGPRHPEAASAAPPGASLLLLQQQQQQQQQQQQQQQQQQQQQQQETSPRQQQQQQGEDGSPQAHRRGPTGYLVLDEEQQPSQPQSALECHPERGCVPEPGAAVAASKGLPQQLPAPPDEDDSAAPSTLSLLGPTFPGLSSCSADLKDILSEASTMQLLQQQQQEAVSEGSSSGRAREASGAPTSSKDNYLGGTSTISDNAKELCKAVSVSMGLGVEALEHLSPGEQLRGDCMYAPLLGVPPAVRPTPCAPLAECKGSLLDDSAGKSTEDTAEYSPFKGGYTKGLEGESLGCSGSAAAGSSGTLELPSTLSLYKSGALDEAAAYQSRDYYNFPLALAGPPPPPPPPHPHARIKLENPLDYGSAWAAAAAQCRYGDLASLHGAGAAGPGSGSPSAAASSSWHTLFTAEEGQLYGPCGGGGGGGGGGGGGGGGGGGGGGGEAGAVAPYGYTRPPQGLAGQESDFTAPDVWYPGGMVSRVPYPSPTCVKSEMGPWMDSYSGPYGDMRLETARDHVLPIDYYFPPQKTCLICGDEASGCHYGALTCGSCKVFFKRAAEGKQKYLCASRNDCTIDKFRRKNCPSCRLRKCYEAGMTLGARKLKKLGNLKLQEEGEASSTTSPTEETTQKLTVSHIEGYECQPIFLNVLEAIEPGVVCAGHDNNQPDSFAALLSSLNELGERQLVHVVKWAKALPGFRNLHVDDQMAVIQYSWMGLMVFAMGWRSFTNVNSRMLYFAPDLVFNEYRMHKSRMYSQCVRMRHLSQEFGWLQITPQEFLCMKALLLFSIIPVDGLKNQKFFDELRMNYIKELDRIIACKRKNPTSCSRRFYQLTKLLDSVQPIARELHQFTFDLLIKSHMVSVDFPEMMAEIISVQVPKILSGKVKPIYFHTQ

CC(C)Cc1nccs1
inactive: Potency [1] | Potency [2] | Potency [3] | outcome [4] | Potency [5] | Potency [6]

CO[C@@H]1COCC[C@@H]1N[C@@H]1CC[C@@](C(=O)N2CCc3ncc(C(F)(F)F)cc3C2)(C(C)C)C1
inactive: Potency [1] | Potency [2] | Potency [3] | outcome [4] | Potency [5] | Potency [6]

Cc1c(Nc2ncccc2C(=O)O)cccc1C(F)(F)F
inactive: Potency [1] | Potency [2] | outcome [4] | Potency [5] | Potency [6]

O=C1OC(=O)C2CC=CCC12 (configuration not stated)
inactive: Potency [1] | Potency [2] | Potency [7] | Potency [3] | outcome [4] | Potency [5] | Potency [6]

CCc1ccc2c(c1)C(=O)c1ccccc1C2=O
active: Potency [3] 770 nM
inactive: Potency [1] | Potency [2] | Potency [7] | outcome [4] | Potency [5] | Potency [6]

c1ccc(CCNc2nc(-c3ccccc3)cs2)cc1
active: Potency [3] 2980 nM
inactive: Potency [1] | Potency [2] | Potency [7] | outcome [4] | Potency [5] | Potency [6]

COc1ccc(/C=C/S(=O)(=O)NC(=O)c2ccc(C)cc2Cl)cc1
inactive: Potency [1] | Potency [2] | Potency [3] | outcome [4] | Potency [5] | Potency [6]

CCCCOC(=O)CC#N
inactive: Potency [1] | Potency [2] | Potency [7] | Potency [3] | outcome [4] | Potency [5] | Potency [6]

COc1ccc(C(=O)Nc2ccccc2)cc1[N+](=O)[O-]
inactive: Potency [1] | Potency [2] | Potency [7] | outcome [4] | Potency [5] | Potency [6]

CCCCCCCCCCCC(=O)OCC
inactive: Potency [1] | Potency [2] | Potency [7] | Potency [3] | outcome [4] | Potency [5] | Potency [6]

O=C(Cl)c1cc(Cl)cc(Cl)c1
inactive: Potency [1] | Potency [2] | Potency [7] | Potency [3] | outcome [4] | Potency [5] | Potency [6]

CC1(C)CC(O)CC(C)(C)N1[O]
inactive: Potency [1] | Potency [2] | Potency [7] | outcome [4] | Potency [5] | Potency [6]

COC(=O)C(C)(C)C
inactive: Potency [1] | Potency [2] | Potency [3] | outcome [4] | Potency [5] | Potency [6]

CCCc1nc(C)c2c(=O)[nH]c(-c3cc(S(=O)(=O)N4CCN(CC)CC4)ccc3OCC)nn12
inactive: Potency [1] | Potency [2] | Potency [8] | Potency [3] | outcome [4] | Potency [5] | Potency [6]

CCn1nc(Cc2ccccc2)cc1C1CCN(C[C@H]2C[C@H](N(C)[C@@H](C(=O)O)C(C)C)C[C@@H]2c2cccc(F)c2)CC1
inactive: Potency [1] | Potency [2] | Potency [7] | Potency [3] | outcome [4]

C=Cc1ccc(C=C)cc1
inactive: Potency [1] | Potency [2] | Potency [7] | Potency [3] | outcome [4] | Potency [5] | Potency [6]

CCCCCCCCCCCCN1CCOCC1
inactive: Potency [1] | Potency [2] | Potency [7] | Potency [3] | outcome [4] | Potency [5] | Potency [6]

CC(C)CC(C)(C)C
inactive: Potency [1] | Potency [2] | Potency [7] | outcome [4] | Potency [5] | Potency [6]

CC(C)=CCC[C@H](C)CCO
inactive: Potency [1] | Potency [2] | Potency [7] | Potency [3] | outcome [4] | Potency [5] | Potency [6]

C=CC(=O)NC(C)(C)C
inactive: Potency [1] | Potency [2] | Potency [7] | Potency [3] | outcome [4] | Potency [5] | Potency [6]

O=C(O)c1c2ccccc2cc2ccccc12
inactive: Potency [1] | Potency [2] | Potency [7] | Potency [3] | outcome [4] | Potency [5] | Potency [6]

CO[C@@H]1[C@@H](O[C@@H]2O[C@H](C)[C@@H](O[C@H]3C[C@@](C)(O)[C@@H](O)[C@H](C)O3)[C@H](N(C)C)[C@H]2O)[C@@H](CC=O)C[C@@H](C)[C@@H](O[C@@H]2CC[C@H](N(C)C)[C@@H](C)O2)/C=C/C=C/C[C@@H](C)OC(=O)C[C@H]1OC(C)=O
inactive: Potency [1] | Potency [2] | Potency [7] | Potency [3] | outcome [4] | Potency [5] | Potency [6]

CCOC(C)OCC
inactive: Potency [1] | Potency [2] | Potency [9] | Potency [3] | outcome [4] | Potency [5] | Potency [6]

Oc1ccc(Oc2ccccc2)cc1
inactive: Potency [1] | Potency [2] | Potency [7] | Potency [3] | outcome [4] | Potency [5] | Potency [6]

N#Cc1ccc(CC(=O)c2cccc(C(F)(F)F)c2)cc1
inactive: Potency [1] | Potency [2] | Potency [3] | outcome [4] | Potency [5] | Potency [6]

CC(Cc1ccccc1)(NC(=O)CN)c1ccccc1 (configuration not stated)
inactive: Potency [1] | Potency [2] | Potency [7] | Potency [3] | outcome [4] | Potency [5] | Potency [6]

COc1ccc(C(=O)c2ccc(C)cc2)c(O)c1
inactive: Potency [1] | Potency [2] | Potency [7] | outcome [4] | Potency [5] | Potency [6]

COC=O
inactive: activity change, negative = cytotoxicity [1] 7.16% [at 8.39 µM] | viability change, negative = cytotoxic [2] 2.17% [at 8.39 µM] | activity change, negative = inhibition [7] -1.73% [at 8.39 µM] | activity change, negative = cytotoxicity [4] -4.91% [at 8.39 µM] | viability change, negative = cytotoxic [5] 14% [at 8.39 µM] | viability change, negative = cytotoxic [6] 5.98% [at 8.39 µM]

C[C@H](CN1CCCC1)C(=O)c1ccc(C(F)(F)F)cc1
inactive: Potency [1] | Potency [2] | outcome [4] | Potency [5] | Potency [6]
